Hits are enriched below; roughly 19% of the tested compounds scored in any of these assays.
RORg inh: blocks mouse ROR gamma transcriptional activity; P51450; Drosophila S2 Gal4-RORgamma UAS-luciferase reporter, 20 h; Potency, µM (titrated, usually from 53.6 µM), without a hit: top-dose activity change, negative = inhibition, hits mostly inhibitors; actives 5.4% (n = 310,000); further: nearly all actives have a fitted effect of over 60% in size
Target sequence (P51450 whole entry, looked up, the tested form may be a part): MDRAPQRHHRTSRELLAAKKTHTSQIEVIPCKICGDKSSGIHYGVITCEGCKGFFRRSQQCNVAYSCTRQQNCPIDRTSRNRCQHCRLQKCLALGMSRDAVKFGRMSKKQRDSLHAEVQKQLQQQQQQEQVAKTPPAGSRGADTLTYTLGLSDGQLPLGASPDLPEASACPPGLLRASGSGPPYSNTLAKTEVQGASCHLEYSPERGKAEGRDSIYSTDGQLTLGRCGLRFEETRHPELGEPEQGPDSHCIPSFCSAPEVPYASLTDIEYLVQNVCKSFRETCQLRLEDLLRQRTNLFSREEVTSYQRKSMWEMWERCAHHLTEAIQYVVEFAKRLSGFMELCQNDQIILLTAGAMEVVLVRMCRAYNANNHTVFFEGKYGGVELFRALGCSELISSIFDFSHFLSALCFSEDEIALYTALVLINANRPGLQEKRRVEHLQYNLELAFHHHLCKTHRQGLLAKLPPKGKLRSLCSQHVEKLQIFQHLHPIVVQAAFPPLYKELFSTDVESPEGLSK
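ROR gamma transcriptional activity was tracked as Gal4-UAS luciferase output in stably transfected Drosophila Schneider cells, with compound added 1 hr before 700 uM copper sulfate induction and a 20 hr ambient-temperature incubation.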
DT40 TDP1 no CPT: qHTS for Inhibitors of human tyrosyl-DNA phosphodiesterase 1 (TDP1): qHTS in cells in absence of CPT; DT40 Tdp1-/- hTDP1 cells, no CPT, ATP luminescence, 48 h; Potency, µM (top dose mostly 46.2 µM), for inactives: top-dose activity change, negative = growth inhibition, actives largely listed as inhibitors; actives 15% (n = 420,000); further: nearly all actives have a fitted effect of over 55% in size
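Chicken DT40 Tdp1-/- cells stably complemented with human TDP1 were seeded at 400 cells/well with DMSO in place of 20 nM camptothecin. After compound pinning, cells grew at least 48 hr at 37 °C; viability read by CellTiter-Glo luminescence.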
DT40 TDP1 CPT: DT40-hTDP1 cell growth loss with CPT | actives 12% (n = 420,000) | chicken DT40 Tdp1-/-;hTDP1 cells + 20 nM CPT, ATP luminescence, 48 h | Potency, µM (top dose mostly 46.2 µM), for inactives: at the top dose activity change, negative = growth inhibition, usual class: inhibitors | AID 686979; further: nearly all actives have a fitted effect of over 55% in size
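Cell growth measured by CellTiter-Glo luminescence after a minimum 48 h, 37 C compound exposure with 20 nM CPT in Tdp1-knockout DT40 cells stably expressing hTDP1, seeded 400/well; qHTS titration format.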
VP16 counter: counter-screen for ROR gamma inhibitors: Gal4-VP16 reporter; actives 3.5% (n = 310,000); Drosophila S2 Gal4-VP16 UAS-luciferase, luminescence, 20 h; Potency, µM (top dose mostly 53.6 µM), without a hit: at the highest dose activity, negative = inhibition, actives largely listed as inhibitors;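 further: Gal4-VP16 expression switched on by copper sulfate through the metallothionein promoter; nearly all actives have a fitted effect of over 50% in size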
TDP1 inh: TDP1 (human) enzyme inhibition | Q9NUW8 | recombinant TDP1, AlphaScreen DNA substrate cleavage | Potency, µM (titrated, usually from 130 µM), for the others: at the highest dose activity change, negative = inhibition, actives largely listed as inhibitors | actives 0.28% (n = 350,000) | AID 485290; further: nearly all actives have a fitted effect of over 40% in size
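Steps: enzyme plus compound, 15 min RT; add biotin/phosphotyrosine-FITC oligonucleotide (15 nM final), react 5 min; add donor/acceptor beads (10 ug/ml final), 10 min; read AlphaScreen. Tdp1 at 1 nM final.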
Active calls of the source: *; ? = inconclusive; nt = not tested or not shown; [ ] = dose if it differs, or a comment. The call rests on the fitted dose curve; in most records, active means well fitted curve in the direction sought with a large enough effect; inconclusive means small, poorly fitted or top-dose-only effect, or another doubt; inactive means no such curve, though single readings can be large; an effect the other way counts as inactive or inconclusive. On the % scale 0 is the no-effect control and ±100 the full control effect; potency means the concentration at half of the fitted maximal effect.

SMILES	RORg inh	DT40 TDP1 no CPT	DT40 TDP1 CPT	VP16 counter	TDP1 inh
O=C(Nc1ccccc1)Nc1nc(-c2ccc(Cl)cc2)cs1	3%	?	?	-13%	1%
CCOc1ccc(CN2CCc3nc(Nc4ccc(OC)cc4OC)ncc3C2)cc1	nt	?	21µM*	nt	4%
COc1ccc(NC(=O)CN(c2ccc(C)cc2)S(=O)(=O)c2cccs2)cc1OC	nt	-2%	2%	nt	-2%
Cc1ccc(OCC(=O)NNC(=O)CSc2ncnc3sc(C)c(C)c23)cc1	-15%	-20%	?	4%	5%
COc1cc(-c2noc(C)c2/C=C/c2ccc(C(=O)O)cc2)cc(OC)c1OC	35%	?	?	-11%	nt
O=C(CSC1=NCCN1)C1COc2ccccc2O1 (stereo not given)	-15%	?	18µM*	-1%	-4%
COc1ccc(/C(O)=C2\C(=O)C(=O)N(CCN(C)C)C2c2cccc(OC)c2OC)cc1Cl (stereo not given)	-11%	1%	0%	2%	4%
CSc1ncc(C(=O)Nc2ccc(Br)cn2)c(C)n1	0%	?	16µM*	?	nt
NNc1nc2sc3c(c2c(=O)n1Cc1ccccc1)CCC3	-1%	-11%	-17%	9%	nt
CCCC#Cc1cnc2c(c1)C(=O)N([C@H](C)CO)C[C@@H](C)[C@H](CN(C)S(=O)(=O)c1cccc(OC)c1)O2	nt	10µM*	?	nt	nt
CCCCN1C(=N)N([C@@H](C)CN2CCC[C@H]2CN2C(N)=NC[C@H]2CC(C)C)C[C@H]1[C@H](C)CC	nt	16µM*	23µM*	nt	-13%
O=C(Nc1cccnc1)c1cc2c(ccc3ccccc32)o1	1.4µM*	?	?	?	nt
CCC(=O)N1CCN(c2cc(N3CCN(C)CC3)c(F)cc2[N+](=O)[O-])CC1	16%	-20%	-1%	-7%	0%
Cc1cc(C)c2cc(CN(CCN(C)C)C(=O)Nc3ccccc3Cl)c(=O)[nH]c2c1	-2%	15µM*	?	-6%	5%
Cc1ccccc1C(=O)N1CCCC(CCC(=O)N2CCN(c3ccccn3)CC2)C1 (stereo not given)	-22%	?	-5%	2%	5%
Cc1occc1C(=O)NNC(=O)Nc1ccc(Cl)c(Cl)c1	-1%	?	15µM*	2%	1%
CCn1c(SCC(=O)N2CCCCC2C)nc2c1c(=O)n(C)c(=O)n2C (stereo not given)	22%	-25%	-1%	2%	nt
O=C(C1=C[C@@H](c2ccc(C(F)(F)F)cc2)C[C@@H](OCCCCO)O1)N1CCCCCCC1	nt	?	23µM*	nt	nt
CCn1c(=O)n(CC)c2cc(N3CCCC3)c(NC(=O)c3ccccc3F)cc21	-4%	12µM*	18µM*	12%	9%
CC(C)N1C(=O)NC2NC(=O)N(C(C)C)C21 (stereo not given)	nt	-1%	1%	nt	nt
Cn1nc(-c2ccccc2)cc1NC(=O)c1cccs1	-4%	-5%	1%	7%	1%
CC1CC(NC(=O)c2cnc3n(c2=O)CCS3)CC(C)(C)C1 (stereo not given)	36%	?	?	5%	nt
COc1ccc(C(=O)N/N=c2\oc3ccccc3cc2C(=O)NCc2ccccc2)cc1	?	15µM*	16µM*	?	4%
CC(Cc1ccccc1)NC(=O)CCCN1C(=O)c2ccccc2C1=O (stereo not given)	3%	13%	5%	0%	nt
CCC(=O)N1c2ccccc2CC1C(=O)NCCc1ccc(C)cc1 (stereo not given)	nt	-27%	?	nt	6%
SMILES	RORg inh	DT40 TDP1 no CPT	DT40 TDP1 CPT	VP16 counter	TDP1 inh
Cc1ccc(C=Nc2ccccc2C(N)=O)o1	?	-17%	-18%	20µM*	4%
CCCCCCCCCCCCCCCC(O)C[N+](C)(C)CCO (stereo not given)	nt	3.3µM*	5.2µM*	nt	nt
O=C(CSc1nc2c([nH]c3ccccc32)c(=O)n1-c1cccc(C(F)(F)F)c1)N1CCc2ccccc21	nt	8.2µM*	7.3µM*	nt	4%
CC1(C)C2([N+](=O)[O-])CN3CC1([N+](=O)[O-])CN(C2)C3C(O)C(O)C(O)CO (stereo not given)	4%	?	-10%	5%	4%
COc1ccccc1Nc1nc(-c2sc(NC(=O)c3ccccc3)nc2C)cs1	-39%	?	?	-1%	6%
COC(=O)c1ccc2c(=O)n(CCCCCC(=O)O)c(=O)[nH]c2c1	10µM*	-10%	-6%	16µM*	-3%
CN(C(=O)CSc1nc(-c2ccccc2)c(-c2ccccc2)o1)C1CCS(=O)(=O)C1 (stereo not given)	11%	?	?	3%	5%
CCCCOc1ccccc1Cn1c(=O)oc2ccc(C)cc21	-5%	?	?	2%	-4%
O=C1Nc2ccccc2C(O)(C(=O)NCc2ccco2)N1c1ccc(Cl)cc1 (stereo not given)	28%	?	-24%	8%	-2%
Cc1cc(C)cc(C(=O)/C=C2\NC(=O)CS2)c1	4µM*	-10%	-9%	5.6µM*	2%
O=C(Nc1ccc(Cc2ccncc2)cc1)c1cccs1	?	1%	?	20%[10 µM]	5%
COc1ccc(C)c2sc(NNC(=O)COc3ccccc3)nc12	7.1µM*	nt	nt	-4%	2%
COc1cccc(-c2nc3nc(C)cc(C)n3c2Nc2ccc3c(c2)OCCO3)c1	nt	26µM*	?	nt	nt
CCCOc1cccc(C(=O)Nc2cc(-c3nc4ccccc4[nH]3)ccc2C)c1	nt	16µM*	16µM*	nt	-6%[12.3 µM]
Cc1noc(/C=C/c2cccs2)c1S(=O)(=O)N1CCC(C(=O)NCCCN2CCCC(C)C2)CC1 (stereo not given)	3%	?	?	3%	-1%
COc1ccc(-c2ccc(C(=O)Nc3cccc(C(F)(F)F)c3)c3occc23)c(C)c1	nt	21µM*	23µM*	nt	nt
COc1ccc(CCNS(=O)(=O)c2ccc3c(c2)NC(=O)CO3)cc1OC	-17%	-1%	1%	5%	nt
O=C(NCCN1CCN(C(=O)c2cccc(Br)c2)CC1)C(=O)Nc1ccc(Br)cc1	?	26µM*	13µM*	-16%	6%[0.0935 µM]
Cc1nn(-c2ccccc2)c2nc(=O)n(-c3ccccc3)cc12	20%	7.3µM*	8.2µM*	-4%	0%
